Values without a mark were called inactive. Results filed as inconclusive are left out. Entries that show only a call come without a potency. Calls of active or inactive are those of the source. Unless noted, calls come from the whole dose curve.
Assays:
[1] = Nuclear factor erythroid 2-related factor 2/antioxidant responsive element (Nrf2/ARE) small molecule agonists: qHTS cell viability counter screen in human keratinocytes (AID 1919968; active = well fitted curve in the direction sought with a large enough effect in the repeat runs; an effect the other way counts as inactive or inconclusive; note: nearly all actives have a fitted effect of over 55% in size; note: potency is the fitted concentration of half-maximal effect)
Method in brief: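 Cytotoxicity was multiplexed with the Nrf2/ARE luciferase assay in the same wells. Stably transfected HaCaT keratinocytes were treated with test compounds for 23 h at 37 C. Cell viability was then measured by CellTiter-Fluor fluorescence.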

[2] = molecular target: Gonadotropin-releasing hormone receptor (Homo sapiens) (UniProt P30968); experiment: Human gonadotropin-releasing hormone receptor (GnRHR) small molecule agonists, calcium flux assay in GnRHR-HEK293 cells (AID 1920063); note: nearly all actives have a fitted effect of over 35% in size; note: potency is the fitted concentration of half-maximal effect
Method in brief: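 Agonist activity was measured as intracellular calcium flux in HEK293 cells engineered to stably express human GnRHR. After dye loading for 1 hour at 37 C, compounds in DMSO were added and fluorescence was followed for 3 minutes.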

[3] = molecular target: KiSS-1 receptor (Homo sapiens) (UniProt Q969F8); experiment: Human kisspeptin (KISS1R) small molecule agonists, calcium flux assay in KISS1R-HEK293 cells (AID 1920064; active = well fitted curve in the direction sought with a large enough effect in the repeat runs; an effect the other way counts as inactive or inconclusive; note: potency is the fitted concentration of half-maximal effect)
Method in brief: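 Agonist activity is monitored as intracellular calcium rise in engineered HEK293 cells carrying human KISS1R. Cells are dye-loaded for 1 h at 37 C before compound addition, and fluorescence is recorded for 3 min.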

[4] = G protein-coupled receptor (GPCR) small molecule agonists, calcium flux assay: HEK293 wild type cell line counter screen (AID 1920065)
Method in brief: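 Seed cells, incubate 18 h (37 C, 5% CO2); add calcium dye, 1 h at 37 C; pin-transfer compounds, ATP control or DMSO; read fluorescence 480/540 nm each second for 3 min.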

[5] = p53 small molecule agonists, cell-based qHTS assay with human liver microsomes (AID 1963577);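 note: p53 response element beta-lactamase reporter cells with liver microsomes plus NADPH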
Method in brief: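 p53RE-bla cells; 5 h settle, 37 C/5% CO2; cpd + HLM 0.5 mg/mL + NADPH 0.5 mg/mL (final); 16 h 37 C; LiveBLAzer 2 h RT dark; fluorescence readout.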

[6] = p53 small molecule agonists, cell-based qHTS assay with rat liver microsomes (AID 1963578)
Method in brief: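 Rat liver microsome activation: microsomes 0.5 mg/mL, NADPH 0.5 mg/mL final; p53RE-bla cells, 16 h 37 C; LiveBLAzer readout, 2 h RT dark.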

[7] = p53 small molecule agonists, cell-based qHTS assay with human liver microsomes: qHTS cell viability counter screen (AID 1963579); note: nearly all actives have a fitted effect of over 45% in size; note: potency is the fitted concentration of half-maximal effect
Method in brief: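 Luminescent CellTiter-Glo read-out, 30 min at room temperature, gauged cytotoxicity in p53RE-bla cells exposed 16 h at 37 C to DMSO-dissolved compounds with metabolic activation by human liver microsomes and NADPH, each 0.5 mg/mL final.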

[8] = p53 small molecule agonists, cell-based qHTS assay with rat liver microsomes: qHTS cell viability counter screen (AID 1963580); note: nearly all actives have a fitted effect of over 45% in size; note: potency is the fitted concentration of half-maximal effect
Method in brief: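 Rat liver microsome (0.5 mg/mL final) and NADPH (0.5 mg/mL final) co-incubation with compounds for 16 h at 37 C on HCT-116 p53RE-bla cells; cytotoxicity taken from intracellular ATP luminescence.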

[9] = p53 small molecule agonists, cell-based qHTS assay (AID 1963582; active = well fitted activation curve with a large enough effect in the signal ratio in the repeat runs, not every such curve was filed as active; the % refers to the signal ratio)
Method in brief: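 Cells carrying a p53-responsive bla reporter are treated with test compounds for 16 h at 37 C; beta-lactamase activity is then detected with LiveBLAzer B/G FRET substrate after 2 h at room temperature.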

[10] = molecular target: 5-hydroxytryptamine receptor 2A (Homo sapiens) (UniProt P28223); experiment: 5-hydroxytryptamine receptor 2A (HTR2A) small molecule antagonists, cell-based qHTS assay (AID 1963586); note: nearly all actives have a fitted effect of over 45% in size; note: potency is the fitted concentration of half-maximal effect
Method in brief: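 CHO cells stably expressing human HTR2A were plated for 18 h at 37 C, then loaded with calcium dye for 1 h. Compounds were preincubated 5 min at room temperature before DOI (4 nM solution) was added. Kinetic fluorescence was read for 3 min.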

[11] = molecular target: 5-hydroxytryptamine receptor 2A (Homo sapiens) (UniProt P28223); experiment: 5-hydroxytryptamine receptor 2A (HTR2A) small molecule agonists, cell-based qHTS assay (AID 1963587); note: nearly all actives have a fitted effect of over 30% in size; note: potency is the fitted concentration of half-maximal effect
Method in brief: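 Kinetic calcium-flux fluorescence (2 min, 1 sec intervals) after compound addition in agonist mode. HTR2A-CHO cells were cultured 18 h, then dye-loaded 1 h at 37 C.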

[12] = molecular target: Muscarinic acetylcholine receptor M1 (Homo sapiens) (UniProt P11229); experiment: Cholinergic receptor muscarinic 1 (CHRM1) small molecule antagonists, cell-based qHTS assay (AID 1963588); note: nearly all actives have a fitted effect of over 40% in size
Method in brief: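 Compounds were tested at 15 concentrations in three independent runs. Dye-loaded CHRM1-CHO cells were exposed 5 min at room temperature before stimulation by acetylcholine added at 50nM. Intracellular calcium was read kinetically on FDSS for 3 min.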

[13] = molecular target: Muscarinic acetylcholine receptor M1 (Homo sapiens) (UniProt P11229); experiment: Cholinergic receptor muscarinic 1 (CHRM1) small molecule agonists, cell-based qHTS assay (AID 1963589); note: nearly all actives have a fitted effect of over 35% in size
Method in brief: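 Cells were plated and incubated 18 h at 37 C/5% CO2, loaded with calcium dye for 1 h at 37 C, then treated with compounds in DMSO. Fluorescence was recorded kinetically at 1 sec intervals.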

[14] = cAMP Responsive Elements (CRE) small molecule agonists, cell-based qHTS assay (AID 1963590)
Method in brief: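 Cells carrying a CRE-driven beta-lactamase reporter (HEK 293T) are seeded, incubated overnight (18 h), and treated with test compounds for 3 h at 37 C; reporter activity is then detected with a FRET substrate after 2 h at room temperature.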

[15] = cAMP Responsive Elements (CRE) small molecule antagonists, cell-based qHTS assay (AID 1963591; active = well fitted inhibition curve with a large enough effect in the signal ratio in the repeat runs, not every such curve was filed as active; the % refers to the signal ratio)
Method in brief: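 Cells (CRE-bla HEK 293T, DMEM with 10% dialyzed FBS and 25 mM HEPES) are seeded and incubated 18 h. Compounds are added with NKH477 agonist at 0.25 uM final for 3 h, then FRET substrate for 2 h.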

[16] = molecular target: Beta-2 adrenergic receptor (Homo sapiens) (UniProt P07550); experiment: Adrenergic beta2 receptor (ADRB2) small molecule antagonists, cell-based qHTS assay (AID 1963592); note: nearly all actives have a fitted effect of over 50% in size; note: potency is the fitted concentration of half-maximal effect
Method in brief: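 Assay format: CHO-ADRB2 cells, 18-20hr seeding at 37C/5% CO2, then compound plus 1nM isoproterenol agonist mix for 0.5hr RT. Homogeneous time-resolved fluorescence cAMP detection after 1hr, expressed as 665/615 nm ratio.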

[17] = molecular target: D(2) dopamine receptor (Homo sapiens) (UniProt P14416); experiment: Dopamine D2 receptor (DRD2) small molecule agonists, cell-based qHTS assay (AID 1963594); note: nearly all actives have a fitted effect of over 35% in size
Method in brief: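 cAMP accumulation in DRD2-HEK293 cells measured by HTRF after 1 h detection; compounds added 10 min before NKH477 (200nM […]) forskolin-analogue stimulation, 30 min at room temperature, with Ro20-1724 present at 0.1 mM final.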

[18] = molecular target: D(2) dopamine receptor (Homo sapiens) (UniProt P14416); experiment: Dopamine D2 receptor (DRD2) small molecule antagonists, cell-based qHTS assay (AID 1963595; active = well fitted inhibition curve with a large enough effect in the signal ratio in the repeat runs, with a control signal flat; the % refers to the signal ratio; note: potency is the fitted concentration of half-maximal effect)
Method in brief: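 HEK293 cells stably expressing DRD2, preincubated with 0.1 mM Ro20-1724 and compounds 10 min, were stimulated with 200 nM NKH477 plus 12 nM quinpirole for 30 min at room temperature; cAMP measured by HTRF (665/620 nm).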

[19] = p53 small molecule agonists, cell-based qHTS assay: qHTS cell viability counter screen (AID 1963581); note: nearly all actives have a fitted effect of over 45% in size; note: potency is the fitted concentration of half-maximal effect
Method in brief: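 Viability was counter-screened in parallel with the p53 agonist reporter by measuring intracellular ATP luminescence in the same HCT-116 p53RE-bla wells after 16 h compound treatment at 37 C.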

[20] = molecular target: Beta-2 adrenergic receptor (Homo sapiens) (UniProt P07550); experiment: Adrenergic beta2 receptor (ADRB2) small molecule agonists, cell-based qHTS assay (AID 1963593);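 note: CHO cells stably overexpressing human ADRB2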
Method in brief: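 CHO cells stably over-expressing ADRB2 were plated overnight at 37C, then dosed with compounds plus a stimulation mix containing 100uM IBMX and 25uM Ro-20-1724 for 0.5hr at room temperature. cAMP was measured by HTRF competition, 1hr.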

Chain of Muscarinic acetylcholine receptor M1 (Homo sapiens) (P11229 whole entry, looked up): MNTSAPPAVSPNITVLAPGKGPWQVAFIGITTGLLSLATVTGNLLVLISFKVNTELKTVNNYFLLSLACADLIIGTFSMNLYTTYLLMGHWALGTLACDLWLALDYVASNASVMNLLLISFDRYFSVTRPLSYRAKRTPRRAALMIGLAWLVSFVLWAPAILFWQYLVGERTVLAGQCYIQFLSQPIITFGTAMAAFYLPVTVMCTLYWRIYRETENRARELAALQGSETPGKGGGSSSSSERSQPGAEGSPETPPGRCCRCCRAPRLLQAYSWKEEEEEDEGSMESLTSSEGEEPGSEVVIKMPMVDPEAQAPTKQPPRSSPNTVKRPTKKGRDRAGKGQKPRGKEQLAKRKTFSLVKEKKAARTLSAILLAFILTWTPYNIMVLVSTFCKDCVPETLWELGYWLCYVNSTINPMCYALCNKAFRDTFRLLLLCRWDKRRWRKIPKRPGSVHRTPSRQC
Chain of KiSS-1 receptor (Homo sapiens) (Q969F8 whole entry, looked up): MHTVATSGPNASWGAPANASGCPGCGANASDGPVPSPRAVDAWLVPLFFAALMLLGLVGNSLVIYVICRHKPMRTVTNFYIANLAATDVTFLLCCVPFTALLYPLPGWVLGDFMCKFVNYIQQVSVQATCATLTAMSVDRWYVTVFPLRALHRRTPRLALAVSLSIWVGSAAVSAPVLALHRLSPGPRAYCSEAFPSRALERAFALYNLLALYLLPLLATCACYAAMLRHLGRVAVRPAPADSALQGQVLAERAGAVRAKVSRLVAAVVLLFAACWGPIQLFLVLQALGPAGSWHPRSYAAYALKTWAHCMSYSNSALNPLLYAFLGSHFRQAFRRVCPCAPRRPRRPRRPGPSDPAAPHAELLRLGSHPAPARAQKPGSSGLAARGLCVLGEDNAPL
Chain of D(2) dopamine receptor (Homo sapiens) (P14416 whole entry, looked up): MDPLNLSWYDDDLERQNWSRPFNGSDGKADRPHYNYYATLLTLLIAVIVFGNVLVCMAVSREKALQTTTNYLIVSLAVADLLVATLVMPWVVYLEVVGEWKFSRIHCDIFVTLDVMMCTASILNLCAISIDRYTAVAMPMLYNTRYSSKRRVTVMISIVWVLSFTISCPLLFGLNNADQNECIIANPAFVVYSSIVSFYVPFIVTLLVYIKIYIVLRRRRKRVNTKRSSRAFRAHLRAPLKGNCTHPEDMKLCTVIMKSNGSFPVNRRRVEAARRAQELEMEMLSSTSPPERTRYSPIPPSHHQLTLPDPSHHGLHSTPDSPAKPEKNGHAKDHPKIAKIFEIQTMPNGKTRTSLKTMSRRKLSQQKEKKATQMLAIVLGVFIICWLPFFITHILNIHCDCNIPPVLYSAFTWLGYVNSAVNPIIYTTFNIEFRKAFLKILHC
Chain of Beta-2 adrenergic receptor (Homo sapiens) (P07550 whole entry, looked up): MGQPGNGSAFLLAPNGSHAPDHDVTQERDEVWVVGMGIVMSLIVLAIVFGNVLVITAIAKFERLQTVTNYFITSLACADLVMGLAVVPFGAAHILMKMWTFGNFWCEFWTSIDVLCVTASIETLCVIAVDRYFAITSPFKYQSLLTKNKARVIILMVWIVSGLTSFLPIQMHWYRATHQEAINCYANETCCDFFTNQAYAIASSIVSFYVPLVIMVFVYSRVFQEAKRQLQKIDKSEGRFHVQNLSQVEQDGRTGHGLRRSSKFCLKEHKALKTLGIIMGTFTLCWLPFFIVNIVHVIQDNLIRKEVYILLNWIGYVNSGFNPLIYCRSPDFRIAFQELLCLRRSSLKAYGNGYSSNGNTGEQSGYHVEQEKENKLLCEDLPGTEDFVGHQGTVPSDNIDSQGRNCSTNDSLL
Chain of 5-hydroxytryptamine receptor 2A (Homo sapiens) (P28223 whole entry, looked up): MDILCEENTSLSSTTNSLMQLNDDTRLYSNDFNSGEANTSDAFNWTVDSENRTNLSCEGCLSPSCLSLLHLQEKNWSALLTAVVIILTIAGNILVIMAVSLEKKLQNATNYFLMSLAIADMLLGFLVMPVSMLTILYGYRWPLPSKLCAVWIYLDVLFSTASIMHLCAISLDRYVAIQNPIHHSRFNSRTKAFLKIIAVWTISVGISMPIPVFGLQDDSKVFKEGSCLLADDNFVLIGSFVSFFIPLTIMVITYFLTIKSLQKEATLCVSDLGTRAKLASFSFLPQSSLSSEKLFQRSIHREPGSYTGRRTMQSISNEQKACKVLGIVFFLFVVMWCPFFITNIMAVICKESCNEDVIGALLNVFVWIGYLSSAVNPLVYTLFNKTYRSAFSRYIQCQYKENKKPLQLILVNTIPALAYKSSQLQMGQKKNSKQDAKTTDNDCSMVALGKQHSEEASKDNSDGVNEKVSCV
Chain of Gonadotropin-releasing hormone receptor (Homo sapiens) (P30968 whole entry, looked up): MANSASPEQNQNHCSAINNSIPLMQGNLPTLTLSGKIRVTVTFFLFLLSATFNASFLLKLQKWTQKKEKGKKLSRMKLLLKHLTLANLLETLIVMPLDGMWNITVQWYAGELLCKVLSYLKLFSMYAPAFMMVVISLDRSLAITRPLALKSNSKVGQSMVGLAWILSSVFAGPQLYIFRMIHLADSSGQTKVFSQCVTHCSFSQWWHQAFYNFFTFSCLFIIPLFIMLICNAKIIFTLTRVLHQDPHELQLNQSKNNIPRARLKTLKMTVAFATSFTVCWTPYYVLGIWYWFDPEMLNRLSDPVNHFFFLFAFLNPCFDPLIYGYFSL

| SMILES | Potency [1] | Potency [2] | Potency [3] | Potency [4] | Potency [5] | Potency [6] | Potency [7] | Potency [8] | Potency [9] | Potency [10] | Potency [11] | Potency [12] | Potency [13] | Potency [14] | Potency [15] | Potency [16] | Potency [17] | Potency [18] | Potency [19] | Potency [20] |
| --- | --- | --- | --- | --- | --- | --- | --- | --- | --- | --- | --- | --- | --- | --- | --- | --- | --- | --- | --- | --- |
| NNC(=O)c1cccnc1 | inactive | inactive | inactive | inactive | inactive | inactive | inactive | inactive | inactive | inactive | inactive | inactive | inactive | inactive | inactive | inactive | inactive | inactive | – | – |
| FC(F)C(F)(F)OCC(Cn1cncn1)c1ccc(Cl)cc1Cl (configuration not stated) | inactive | inactive | inactive | inactive | inactive | inactive | inactive | – | inactive | – | inactive | inactive | inactive | – | – | inactive | inactive | – | inactive | – |
| CCCCCl | inactive | inactive | inactive | inactive | inactive | inactive | inactive | inactive | inactive | inactive | inactive | inactive | inactive | inactive | inactive | inactive | inactive | inactive | – | – |
| Clc1ccc(C(Cl)(Cl)Cl)cc1Cl | inactive | inactive | inactive | inactive | inactive | inactive | inactive | inactive | inactive | inactive | inactive | inactive | – | inactive | inactive | inactive | inactive | inactive | – | inactive |
| Cc1cc(C)c(C(=O)P(=O)(C(=O)c2c(C)cc(C)cc2C)c2ccccc2)c(C)c1 | inactive | inactive | inactive | inactive | inactive | inactive | inactive | inactive | – | inactive | inactive | inactive | inactive | inactive | – | – | inactive | inactive | – | inactive |
| II | inactive | inactive | inactive | inactive | inactive | inactive | – | inactive | inactive | inactive | – | inactive | inactive | inactive | inactive | inactive | inactive | – | inactive | inactive |
| O=C(NC(=O)c1c(F)cccc1F)Nc1cc(Cl)c(OC(F)(F)C(F)F)c(Cl)c1 | inactive | inactive | inactive | inactive | inactive | inactive | inactive | – | inactive | inactive | inactive | inactive | inactive | inactive | inactive | inactive | inactive | inactive | inactive | – |
| N=C(N)[Se] | inactive | inactive | inactive | inactive | inactive | inactive | inactive | inactive | – | inactive | – | inactive | inactive | inactive | inactive | inactive | inactive | inactive | inactive | inactive |
| CC(C)(CCl)C(=O)Cl | inactive | inactive | inactive | inactive | inactive | inactive | – | – | inactive | inactive | inactive | inactive | inactive | inactive | inactive | inactive | inactive | inactive | inactive | – |
| CCC(C)c1cc(C(C)(C)C)cc(-n2nc3ccccc3n2)c1O (configuration not stated) | inactive | inactive | inactive | inactive | inactive | inactive | inactive | – | inactive | – | inactive | inactive | inactive | inactive | inactive | inactive | inactive | inactive | – | – |
| O=C1CCCCC1Cl (configuration not stated) | inactive | inactive | inactive | inactive | inactive | inactive | inactive | inactive | – | inactive | inactive | inactive | inactive | inactive | inactive | – | inactive | inactive | inactive | – |
| CC1=C2C[C@H]3[C@@H](CC=C4C[C@@H](O)CC[C@@]43C)[C@@H]2CC[C@]12O[C@@H]1C[C@H](C)CN[C@H]1[C@H]2C | 11.9 µM (active) | inactive | inactive | inactive | inactive | inactive | inactive | – | inactive | inactive | – | – | inactive | inactive | inactive | – | inactive | inactive | inactive | – |
| O=S1(=O)OC(c2cc(Br)c(O)c(Br)c2)(c2cc(Br)c(O)c(Br)c2)c2ccccc21 | 14.1 µM (active) | inactive | inactive | inactive | inactive | inactive | 21 µM (active) | 18.7 µM (active) | – | inactive | – | inactive | inactive | inactive | inactive | – | – | – | 18.7 µM (active) | – |
| C[C@H]1[C@@H]2Cc3ccc(O)cc3[C@@]1(C)CCN2C | inactive | inactive | inactive | inactive | inactive | inactive | – | – | inactive | inactive | inactive | inactive | inactive | inactive | inactive | inactive | inactive | inactive | inactive | inactive |
| CCC[CH2][Sn]([CH2]CCC)([CH2]CCC)[O]C(=O)c1ccccc1 | 1.09 µM (active) | 4.9 µM (active) | 19.5 µM (active) | inactive | inactive | inactive | 3.24 µM (active) | – | – | 1.33 µM (active) | 21.9 µM (active) | – | – | – | – | 0.864 µM (active) | inactive | 4.86 µM (active) | 1.62 µM (active) | – |

— PubChem BioAssay (Tox21)
